# Test results as given in PubChem BioAssay (NCATS).
# Inconclusive results are not listed. A number with no mark means an inactive call. Active and inactive are the calls of the source. Calls follow the shape of the dose curve; as a rule, active = well fitted cell-killing curve with a large enough effect; inconclusive = small, poorly fitted or top-dose-only effect; inactive = flat fitted curve, though single readings scatter.
# Experiment: qHTS of pediatric cancer cell lines to identify multiple opportunities for drug repurposing: Primary screen for TC32 cells (AID 1347089); also: nearly all actives have a fitted effect of over 60% in size
# Settings: TC32 Ewing sarcoma viability, CellTiter-Glo luminescence, 48 h; series mostly up to 45.8 µM; activity change, negative = cytotoxic: at the top concentration
# From the text: Drug repurposing or repositioning has been offered as a strategy for drug development in oncology programs. This approach has special potential for childhood cancers and other rare or orphan diseases, where the expected return on new drug development has been a disincentive to pharmaceuticals.
# In this project we exploit the poly-pharmacology of drugs to discover new indications via phenotypic screening of a panel of 19 well-characterized cell lines derived from solid tumors seen in children and adolescents. The goal is to identify approved drugs with previously unrecognized anticancer properties that has the potential to reveal new mechanisms and biological processes involved in carcinogenesis or drug resistance. We employed a titration-based paradigm (quantitative high-throughput screening or qHTS), where all compounds were tested at multiple concentrations for their effect on cell viability. Concentration-response curves (CRCs) were derived directly from the primary screen, and both potency and efficacy values were used to identify compounds with robust bioactivity profiles. We screened the NIH Chemical Genomics Center (NCGC) Pharmaceutical Collection (NPC) and Mechanism Interrogation Plate (MIPE) small molecule collections of approved and investigational compounds against these cell lines; and measured metabolically active cells after 48 hours of compound treatment as a proxy for cell viability.
# Assay Submitter: Nathalia J. Martinez, National Center for Advancing Translational Sciences, National Institutes of Health, Rockville, MD, USA; email: natalia.martinez@nih.gov
# [1] Shen, M et al. Quantitative high-throughput phenotypic screening of pediatric cancer cell lines identifies multiple opportunities for drug repurposing. Oncotarget 2017 Dec 19;9(4):4758-4772. PMID 29435139.
# The cells were obtained from University of North Carolina (UNC), Pediatric Preclinical Testing Program (PPT), and Coriell Institute (CI).
# qHTS cell viability assay:
# Cells were assayed in growth media at a density of 500-1,000 cells/well. Five microliters of cells were dispensed into 1,536-well, white, solid-bottom, TC-treated plates (Greiner Bio One) using a multidrop dispenser and incubated at 37 degrees C, 5% CO2, under a humidified atmosphere for 5 hours. Twenty-three nanoliters of compounds and controls (neutral control DMSO or positive control bortezomib at final concentration of 2.3 uM) were subsequently transferred by Kalypsys pintool. For primary screens, the MIPE collection was tested at 11-point dilutions (final concentrations range from 0.78 nM to 46 µM) and the NPC collection at 8-point dilutions (final concentrations range from 0.59 nM to 46 µM). Compounds tested in follow-up screens were assayed at 11-point dilutions. Cells were incubated for 48 hours, followed by addition of 3 uL of CellTiter-Glo (Promega). After a 15min incubation at room temperature, samples were analyzed for luminescence intensity using a ViewLux High-throughput CCD imager equipped with clear filters.
# % is scaled to controls: 0 for no effect and ±100 for the full control effect; potency is read from the fitted curve at half-maximal effect.
Compound,"activity change, negative = cytotoxic [%]",Potency
COc1ccc2c(Oc3ccc(NC(=O)c4c(C)n(CC(C)(C)O)n(-c5ccccc5)c4=O)nc3)ccnc2c1,9.87,–
O=C1Nc2ccc(Cl)cc2C(C#CC2CC2)(C(F)(F)F)O1 (stereo not given),-6.48,–
Oc1ccc(C2=Cc3ccc(O)cc3OC2)cc1,–,7.39 µM (active)
CCn1cc(C(=O)O)c(=O)c2ccc(C)nc21,–,inactive
O=c1c(O)c(-c2ccc(O)cc2)oc2cc(O)cc(O)c12,-6.53,–
O=C(Nc1ccccc1Br)N[C@@H]1CCN(c2ccc(C(F)(F)F)cn2)C1,0.536,–
C[C@H](NC(=O)C(=O)Nc1ccccc1C(C)(C)C)C(=O)N[C@@H](CC(=O)O)C(=O)COc1c(F)c(F)cc(F)c1F,3.59,–
CC[C@H]1OC(=O)[C@H](C)[C@@H](O[C@H]2C[C@@](C)(OC)[C@@H](O)[C@H](C)O2)[C@H](C)[C@@H](O[C@@H]2O[C@H](C)C[C@H](N(C)C)[C@@H]2O)[C@](C)(O)C[C@@H](C)CN(C)[C@H](C)[C@@H](O)[C@]1(C)O,9.89,–
CC(=O)Oc1cc2c(s1)CCN(C(C(=O)C1CC1)c1ccccc1F)C2 (stereo not given),3.85,–
O=C(O)Cc1cccc2ccccc12,–,inactive
CC(C)C[C@H](CC(=O)O)C(=O)N[C@@H](Cc1c[nH]c2ccccc12)C(=O)N[C@@H](C)c1ccccc1,-8.98,–
CCN(CC)C(=O)c1ccc(O)c(OC)c1,6.94,–
CCOC1OC(=O)C[C@H]1NC(=O)[C@@H]1CCCN1C(=O)[C@@H](NC(=O)c1ccc(N)c(Cl)c1)C(C)(C)C (stereo not given in full),13.7,–
Cc1c(O)cccc1C(=O)N[C@@H](CSc1ccccc1)[C@H](O)CN1C[C@H]2CCCC[C@@H]2C[C@@H]1C(=O)NC(C)(C)C,-5.84,–
O=c1cc(-c2ccccc2)oc2cc(O)c(O)c(O)c12,8.05,–
CC(C)C(=O)Oc1ccc(CO)cc1[C@H](CCN(C(C)C)C(C)C)c1ccccc1,-9.17,–
O=C(NOCC(O)CO)c1cc(Br)c(F)c(F)c1Nc1ccc(I)cc1F (stereo not given),5.37,–
O=c1cc(-c2ccccc2)oc2cc(O)cc(O)c12,7.41,–
N#CC1(c2ccc(NC(=O)c3cccnc3NCc3ccncc3)cc2)CCCC1,6.86,–
C[C@]12CCC3c4ccc(O)cc4CCC3C1CCC2=O (stereo not given in full),-7.6,–

Compound,"activity change, negative = cytotoxic [%]",Potency
CCC(=O)O[C@]1(C(=O)CO)CC[C@H]2[C@@H]3CCC4=CC(=O)CC[C@]4(C)[C@@H]3CC[C@@]21C,12.8,–
CC(C)n1cnc2c(NCCCCCCNC(=O)OC(C)(C)C)nc(NCCO)nc21,-3.27,–
COc1ncc(-c2ccc3nccc(-c4ccnnc4)c3c2)cc1NS(=O)(=O)c1ccc(F)cc1F,–,0.0026 µM (active)
Cc1[nH]c(C=C2C(=O)Nc3ccc(S(=O)(=O)Cc4c(Cl)cccc4Cl)cc32)c(C)c1C(=O)N1CCC[C@H]1CN1CCCC1,-15.4,–
CC[C@]1(O)C[C@@H]2CN(CCc3c([nH]c4ccccc34)[C@@](C(=O)OC)(c3cc4c(cc3OC)N(C=O)[C@@H]3C45CCN4CC=C[C@](CC)([C@H]45)[C@@H](OC(C)=O)[C@]3(O)C(=O)OC)C2)C1 (stereo not given in full),-17.8,–
CCN(CC)CCNC(=O)c1ccc(N)cc1,12.9,–
CN1[C@@H]2CCC[C@@H]1CC(NC(=O)c1nn(C)c3ccccc13)C2 (stereo not given in full),5.31,–
CC1(C)CCC2=C(O1)c1ccccc1C(=O)C2=O,-20.8,–
C[N+](C)(C)CCCCCC[N+](C)(C)C,16.3,–
COCCOc1nc(-c2ccc(Cl)c(Cl)c2)n(-c2ccc(NC(=O)CCl)cc2)n1,1.08,–
CN(C)CCC=C1c2ccccc2COc2ccc(CC(=O)O)cc21,7.41,–
COC[C@@H](c1ccc(C(F)(F)F)cc1)N1CCN(C2(C)CCN(C(=O)c3c(C)ncnc3C)CC2)C[C@H]1C,11.6,–
CC[C@@H]1C=C(C)C[C@H](C)C[C@H](OC)[C@H]2O[C@@](O)(C(=O)C(=O)N3CCCC[C@@H]3C(=O)O[C@H](C(C)=C[C@@H]3CC[C@H](Cl)[C@H](OC)C3)[C@H](C)[C@@H](O)CC1=O)[C@H](C)C[C@H]2OC,10.7,–
CCN(CC)CCOC(=O)c1ccc(N)cc1,9.91,–
CC(=Cc1ccccc1)C=C1SC(=S)N(CC(=O)O)C1=O,5.86,–
COC(=O)N[C@H](C(=O)N1CCC[C@@H]1c1ncc(-c2ccc(-c3ccc(-c4cnc([C@@H]5CCCN5C(=O)[C@@H](NC(=O)OC)C(C)C)[nH]4)cc3)cc2)[nH]1)C(C)C,0,–
O=C1NCC2(CCN(CCc3ccccc3)CC2)O1,7.6,–
C[N+]1(C)[C@@H]2CC(OC(=O)[C@H](CO)c3ccccc3)C[C@H]1[C@H]1O[C@@H]12 (stereo not given in full),6.96,–
CCNc1cc(NC2CCC(O)CC2)nc(Nc2ccc3c(ccn3Cc3ccccc3)c2)n1 (stereo not given),-0.156,–
O=C(O)C(O)Cc1ccc(O)c(O)c1 (stereo not given),8.48,–
